The source of these data is PubChem BioAssay (NCATS).

Several values for one entry are separate records, joined by “and”; a condition that tells them apart may be missing. Equal values may be shown once. Results filed as inconclusive are left out. A call without a number means that no potency is given here. Activity calls are given as the source filed them. The call rests on the fitted dose curve; in most records, active means well fitted inhibition curve with a large enough effect; inconclusive means small, poorly fitted or top-dose-only effect; inactive means flat fitted curve, though single readings scatter. Peptide text beside a SMILES is read from it.
Potency means the concentration at half of the fitted maximal effect.

In this experiment the test system is Zika virus NS2B-NS3 protease. As to the kind of experiment: Primary screen GU AMC qHTS for Zika virus inhibitors (AID 1347154). Further: nearly all actives have a fitted effect of over 70% in size. To be noted: Zika NS2B-NS3 unlinked protease, AMC fluorogenic substrate; series mostly up to 54.1 µM; activity change, negative = inhibition: at the top concentration. An outline of the steps:
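Unlinked Zika NS2B hydrophilic domain–NS3 protease complex at 25 nM in 10 mM Tris-HCl pH 8.0, 0.01% Tween 20, with an AMC peptide substrate. Fluorescence change (340/450 nm) over 15 min at room temperature, normalized to controls, fitted to 4-parameter Hill.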
On the technique in general: qHTS replaces the single test concentration by a dilution series.
Consider `CCN(CC)CCOc1ccc(Cc2ccccc2)cc1`, for which the Potency result is “inactive”.

On to `Nc1ccc(S(N)(=O)=O)cc1`, for which the Potency entry is “inactive”.

For the molecule `Cc1cc(Cl)ccc1OCCCC(=O)NO`, the “activity change, negative = inhibition” value is -3.01% (inactive).

Turning to `CN1CCC(=C2c3ccccc3CCc3sccc32)CC1`, the Potency entry was “inactive”.

`CCC[C@@H]1C[C@@H](C(=O)N[C@@H]([C@H]2O[C@H](SC)[C@H](O)[C@@H](O)[C@H]2O)[C@@H](C)O)N(C)C1`: the Potency result was “inactive”.

Regarding `COc1cc2nc(N3CCN(C(=O)C4CCCO4)CC3)nc(N)c2cc1OC` (centres undefined), the Potency was 31.6 µM (active) and 24.1 µM (active).

Regarding `COC(=O)[C@H](Cc1ccccc1)NC(=O)[C@@H](N)CC(=O)O` (H-Asp-Phe-OMe), the Potency entry is “inactive”.

For the molecule `Cc1ccc(S(=O)(=O)NC(=O)NN2CC3CCCC3C2)cc1` (centres undefined), the Potency result was “inactive”.

For the molecule `Cc1ncc([N+](=O)[O-])n1CC(C)O` (centres undefined), the Potency entry was “inactive”.

Regarding `C[C@H](Cn1cnc2c(N)ncnc21)OCP(=O)(O)O`, the “activity change, negative = inhibition” value is 12.3% (inactive).

Turning to `c1ccc2[nH]c(-c3cscn3)nc2c1`, the Potency entry was “inactive”.

For the molecule `Cc1cccc(C)c1OCC(=O)N[C@@H](Cc1ccccc1)[C@@H](O)C[C@H](Cc1ccccc1)NC(=O)[C@H](C(C)C)N1CCCNC1=O`, the Potency entry was “inactive”.

Regarding `C[Se]CCC(N)C(=O)O` (centres undefined), the “activity change, negative = inhibition” value was -3.65% [at 104 µM] (inactive).

Regarding `CNC[C@@H](O)[C@@H](O)[C@H](O)[C@H](O)CO`, the “activity change, negative = inhibition” value was 5.14% (inactive).

Turning to `Cn1c(NCCN(CCO)CCCc2ccc([N+](=O)[O-])cc2)cc(=O)n(C)c1=O`, the Potency entry is “inactive”.

`CCCS(=O)c1ccc2nc(NC(=O)OC)[nH]c2c1` (centres undefined): the Potency entry is “inactive”.

As for `CN(C)[C@@H](CCOc1cccc2ccccc12)c1ccccc1`, the Potency entry was “inactive”.

Regarding `CCC1=C(C)CN(C(=O)NCCc2ccc(S(=O)(=O)NC(=O)NC3CCC(C)CC3)cc2)C1=O` (centres undefined), the Potency result was “inactive”.

For `C=CCc1cc(OC)c(O)c(C(=O)NCCO)c1`, the “activity change, negative = inhibition” value was -23.2% (inactive).
